Assay results as given in PubChem BioAssay (NCI).
Compounds without any hit were thinned out: in the full panel of roughly 83,000, 20% have a hit.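 Note: values are percent growth. 100 is the growth of untreated cells, values between 100 and 0 indicate rising inhibition; between -100 and 0 indicates cell death.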 A number with no mark means an inactive call. Activity calls are given as the source filed them. How the source made its calls: active means growth percent below 10; inactive means the rest.

The compounds below were run on SK-MEL-2 melanoma (assay: NCI-60 one-dose screen, 48 h (100 = growth as untreated, 0 = no growth, -100 = all killed)). Details: 10 µM.
For `O=[N+]([O-])c1cc(Cl)cc(Cl)c1O`, the growth was 103%. With `CN(C)CCCSc1ccccc1NC1=C(Cl)C(=O)C(Nc2ccccc2SCCCN(C)C)=C(Cl)C1=O` the growth was 43.8%. Work on `CCN(CC)CCOc1cccc2c1C(=O)c1ccccc1C2=O` yielded a growth of 91.8%. In the case of `CCOC(=O)c1cc(C(=O)c2ccc(OC)c(OC)c2)n2c1ccc1ccc3cccnc3c12`, the growth is reported as 19%. `CCN(CC)CCOc1ccc2c(c1O)C(=O)c1ccccc1C2=O` showed a growth of 88.1%. `COc1cc(-c2nn(-c3cccc(NC(=O)NCCNC(=O)c4ccccc4)c3)cc2-c2ccncc2)ccc1Cl` was tested, and the growth was -20.9% (active). With `CN(C)CCN(Cc1ccccc1)c1ccc2ccccc2n1` the growth was 103%. `Nc1ccc(/C=N/Nc2ccnc3c(O)cccc23)c2cccnc12` was tested, and the growth was 74.1%. Compound `CCOC(=O)c1cc(C(=O)c2cc(OC)c(OC)c(OC)c2)n2ccc(-c3cc[n+](CC(=O)c4cc(OC)c(OC)c(OC)c4)cc3)cc12` has a growth of 101%. In the case of `COc1ccc2nc(-c3ccc(Cl)cc3)cc(-c3nnc(SC/C(=N\O)c4ccccc4)n3-c3ccccc3)c2c1`, the growth is reported as 89.9%. Compound `CCN(CC)CCNc1ccc(C)c2sc3cc(Cl)ccc3c(=O)c12` has a growth of 36.5%. For `C/C=C/CSC(C)(C)C(=O)NC`, the growth was 109%. In the case of `CCOS(=O)(=O)c1c(C(C)C)cc(C(C)C)cc1C(C)C`, the growth is reported as 96.9%. `O=C(Nc1nc(-c2ccccc2)nc2c1sc(=S)n2-c1ccccc1)C(F)(F)F` was tested, and the growth was 104%. With `CCOC(=O)c1cc(C(=O)c2cc(OC)c(OC)c(OC)c2)n2ncc3ccccc3c12` the growth was 78.5%. Work on `Cc1ccc(NCCN(C)CC(C)O)c2c(=O)c3ccccc3sc12` (stereo not given) yielded a growth of 90.6%. In the case of `COc1cc(-c2nn(-c3cccc(NC(=O)NCCNS(=O)(=O)c4ccc(Cl)cc4)c3)cc2-c2ccncc2)ccc1Cl`, the growth is reported as 2.83% (active). With `COc1cc(-c2nn(-c3cccc(NC(=O)CCN4CCN(c5ccccc5)CC4)c3)cc2-c2ccncc2)ccc1Cl` the growth was -0.713% (active). For `O=S(=O)(O)c1cccc(Nc2ccc3ccccc3c2)c1`, the growth was 93.7%. With `CCCCCCCCCCOC(c1ccccc1)c1ccccc1` the growth was 73.5%. For `CC(=O)Nc1ccc2c(c1)C(=O)c1cccc(C(=O)O)c1-2`, the growth was 115%. In the case of `Cc1ccc(NCCNCC(C)(C)O)c2c(=O)c3ccc(Cl)cc3sc12`, the growth is reported as 57.4%. For `CN(C)CCOc1cccc(NC2=C(Cl)C(=O)C(Nc3cccc(OCCN(C)C)c3)=C(Cl)C2=O)c1`, the growth was -73.8% (active). `CCOC(=O)c1cc(C(=O)c2ccc(Cl)cc2)n2ccc(-c3cc[n+](CC(=O)c4ccc(OC)cc4)cc3)cc12` showed a growth of 97.6%. Compound `O=C1c2ccccc2C(=O)c2c1ccc(C(Br)Br)c2[N+](=O)[O-]` has a growth of 77.5%. With `O=C(NCCNC(=O)c1ccc(F)cc1)Nc1ccc(-n2cc(-c3ccncc3)c(-c3ccc(Cl)c(O)c3)n2)cc1` the growth was -11.4% (active). `CCN(CC)CC(=O)N(CC)c1ccc(C)c(Cl)c1` showed a growth of 99.5%. `O=S(=O)(O)c1ccc(Cl)cc1` gave a growth of 95.9%. For `CCNCC(=O)Nc1ccc(C(=O)OCC)cc1`, the growth was 102%. Work on `S=C(SSC(=S)N(c1ccccc1)c1ccccc1)N(c1ccccc1)c1ccccc1` yielded a growth of 95.1%. `CC(C)CCN(CCC(C)C)CC(=O)Nc1ccc(S(=O)(=O)c2ccc(NC(=O)CN(CCC(C)C)CCC(C)C)cc2)cc1` gave a growth of 65.4%. `N#CCc1csc(Cc2ccccc2)n1` gave a growth of 101%. Compound `CCOC(=O)c1cocc1C(=O)O` has a growth of 105%. Compound `CC(CN(C)C)Oc1ccc(OC(C)CN(C)C)c2c1C(=O)c1ccccc1C2=O` (stereo not given) has a growth of 41%. With `Cc1ccc(S(=O)(=O)N(C)CCCCCC(=O)O)cc1` the growth was 99.9%. `Cc1ccc(NCCN(C)CC(C)O)c2c(=O)c3ccc(Cl)cc3sc12` (stereo not given) showed a growth of 66.8%. Compound `O=C(Nc1cccc2c1CCCC2)c1cc2ccccc2cc1O` has a growth of 41.1%. Work on `COc1cc(OC)c2c(=O)c(O)c(-c3ccccc3)oc2c1` yielded a growth of 87.3%. `O=C1c2ccccc2C(=O)c2c1ccc(C(Br)Br)c2Cl` gave a growth of 60.7%. Work on `COc1cc(C)ccc1Oc1nc(Nc2ccc(N3CCOCC3)cc2)ncc1NC(=O)Nc1cc(C(F)(F)F)cc(C(F)(F)F)c1` yielded a growth of 88.6%.
